Screening data as filed in PubChem.
Rows were chosen to be rich in hits. Some 3.4% of all compounds tested hit in one or more screens of this group.
MITF primary = human MITF inhibition, primary screen; AlphaScreen MITF homodimerization, bead proximity signal; 0.91% of 650,000 active; inhibition, % at 2.6 µM; in the data active means inhibition above about 50%;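 further: 0% = vehicle wells with protein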
Target sequence (O75030 whole entry, looked up): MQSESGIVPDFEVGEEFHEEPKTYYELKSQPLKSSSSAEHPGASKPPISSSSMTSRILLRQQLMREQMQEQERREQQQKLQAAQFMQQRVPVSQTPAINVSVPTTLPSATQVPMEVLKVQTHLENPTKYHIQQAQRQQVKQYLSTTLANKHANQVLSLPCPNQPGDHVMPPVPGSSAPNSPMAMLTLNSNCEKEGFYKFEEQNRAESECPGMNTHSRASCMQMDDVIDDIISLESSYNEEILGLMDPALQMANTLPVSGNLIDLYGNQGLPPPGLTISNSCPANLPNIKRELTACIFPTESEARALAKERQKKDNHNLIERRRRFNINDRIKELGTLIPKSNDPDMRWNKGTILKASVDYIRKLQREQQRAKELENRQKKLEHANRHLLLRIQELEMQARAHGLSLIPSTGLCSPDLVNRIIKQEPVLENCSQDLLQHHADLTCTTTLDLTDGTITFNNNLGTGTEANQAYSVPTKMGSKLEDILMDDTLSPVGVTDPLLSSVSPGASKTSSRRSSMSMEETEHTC
FBW7 act = human FBW7 E3 ligase activation, primary screen. Q969H0. AlphaScreen FBW7–phospho-cyclin E peptide binding, activator screen. normalized activity (activation), % at 26.1 µM. 0.13% of 650,000 active. AID 1259310; in the data active means normalized activity above about 1.9%;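 further: purified mutant Fbw7 with reduced substrate affinity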
TEAD-YAP block = TEAD-YAP interaction inhibition. HEK-TIYL cells, TEAD-Gal4/YAP UAS-luciferase luminescence. inhibition, % at 9.12 µM. 1.4% of 640,000 active. AID 1259422; in the data active means inhibition above about 32%;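 further: 0% = median of test compound wells and 100% = reference inhibitor wells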
GPR151 ag = human GPR151 activation. Q8TDV0. PathHunter beta-arrestin GPR151 cells, luminescence. activation, % at 11.2 µM. 1% of 650,000 active. AID 1508602; in the data active means activation above about 4.9%;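 further: 0% = median of compound wells and 100% = cells with positive control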
GPR151 conf act = human GPR151 activation, confirmation screen. activation, % at 11.2 µM. shares compounds with GPR151 ag. 6,700 tested, under 10 active. GPR151 PathHunter beta-arrestin cells, luminescence, 90 min; % of EA-reagent control over plate median;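 active means mean percent activation across replicates above the confirmation screen cutoff of 4.91%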
GPR119 counter = counter-screen for GPR151 activators: effect on human GPR119 | AID 1508611 | shares compounds with GPR151 ag | activation, % at 11.2 µM | GPR119 PathHunter beta-arrestin cells, luminescence, 90 min; 0 = compound-well median, 100 = enzyme-acceptor control | 0.3% of 6,700 active;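 active means mean percent activation in the counterscreen above 29.09%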;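 further: counterscreen on off-target GPR119 to flag nonselective hits from the GPR151 activator screen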
Numbers without * were called inactive; nt = no result shown; ! = a repeat was not active.

SMILES	MITF primary	FBW7 act	TEAD-YAP block	GPR151 ag	GPR151 conf act	GPR119 counter
CCc1cc2c(=O)c(Oc3ccccc3)c(C(F)(F)F)oc2cc1OC(C)=O	7	0	4	0	nt	nt
CC(C)[C@H](NC(=O)c1ccccc1F)C(=O)Nc1ccc2c(c1)OCO2	-6	0	-6	0	nt	nt
COc1cc(NC(=O)Cc2nn(C)c(=O)c3ccccc23)cc(OC)c1OC	1	0	-2	0	nt	nt
O=C(N/N=C/c1ccncc1)c1cc(Br)ccc1OCc1ccccc1	15	0	-5	5.1*	1	-2
Cc1ccc(C)c(-c2cc(C(=O)NN3CCOCC3)c3ccccc3n2)c1	-2	0	-2	5.4*	-1	-10
COc1nc(Nc2cc(OC)c(OC)c(OC)c2)nc(-c2csc3ccccc23)n1	3	0	3	-1	nt	nt
Cc1cc(C)nc(/N=C(/NC(=O)N2c3ccccc3Sc3ccccc32)Nc2cccc([N+](=O)[O-])c2)n1	13	0	4	0	nt	nt
Cc1cc(C)cc(OCC(=O)NCc2nc(-c3ccc(Cl)cc3)no2)c1	8	1	0	1	nt	nt
CC(Oc1ccc(Br)cc1)C(=O)Nc1ccccc1C(N)=O (stereo unspecified)	-12	0	-3	1	nt	nt
COc1cc2nc(-c3ccc(C(N)=O)cc3)nc(Nc3ccc(Oc4ccccc4)cc3)c2cc1OC	8	0	31	-2	nt	nt
COc1ccccc1CNC(=O)CN(c1cc(C(F)(F)F)ccc1Cl)S(C)(=O)=O	3	0	-6	7.6*	0	9
CCN1CC=C2C(C#N)=C(N)C(C#N)(C#N)C(c3c(OC)ccc4ccccc34)C2C1 (stereo unspecified)	9	0	-8	5.6*	-1	-12
CSc1ccc(C(Nc2ccccn2)c2ccc3ccc(C)nc3c2O)cc1 (stereo unspecified)	1	0	21	0	nt	nt
CN(C)Cc1c(O)ccc2c(=O)c(-c3ccc4c(c3)OCCO4)c(C(F)(F)F)oc12	-5	0	-7	1	nt	nt
CCN1/C(=C/c2ccc3cc(OC)ccc3[n+]2CC)Sc2cc(C)c(C)cc21	4	-2	67*	11*	2	11
CCCCN(CCCC)c1nc(C)cc(=O)[nH]1	-5	0	5	5.1*!	0	-1
COc1cccc(NC(=O)NNC(=O)c2cc3occc3[nH]2)c1	9	0	0	5.0*	0	9
CC(C)OCCNC(=O)c1cc(COc2ccc3ncccc3c2)on1	-10	0	22	1	nt	nt
CC(C)(C)c1ccc2c(c1)C1c3ccc(C(C)(C)C)cc3C2C2C(=O)N(c3ccccc3)C(=O)C12 (stereo unspecified)	4	0	13	0	nt	nt
O=C(CSc1nnc(-c2ccncc2)o1)c1cccc([N+](=O)[O-])c1	-2	0	-12	0	nt	nt
CCOC(=O)/C=C1\OC2(O)CC(C3COC2O3)C1C(=O)OCC (stereo unspecified)	-10	0	-1	1	nt	nt
CC(NC(=O)c1cnc2scc(C(C)(C)C)n2c1=O)c1ccccc1 (stereo unspecified)	-2	0	4	7.4*	1	6
CCCN(C)C(=O)c1c(C)nc2ccccn12	3	0	-5	0	nt	nt
CCN1CCC(N(Cc2ccc(F)cc2)C(=O)Nc2cc(F)ccc2F)CC1	-5	0	-1	5.1*	0	10
O=C(CNC(=O)/C(=C\c1cccc([N+](=O)[O-])c1)NC(=O)c1ccco1)OCc1ccccc1	15	0	-2	1	nt	nt
SMILES	MITF primary	FBW7 act	TEAD-YAP block	GPR151 ag	GPR151 conf act	GPR119 counter
Cc1ccc(OCC(=O)N/N=C\c2cccn2C)c([N+](=O)[O-])c1	18	0	-3	5.3*	-1	-10
C/C=C/c1ccc(OCCCN2CC(C)OC(C)C2)c(OC)c1 (stereo unspecified)	50	0	-4	-1	nt	nt
Cc1ccccc1NC(=S)N(Cc1cccc(Br)c1)CC1CCC(C(=O)O)CC1 (stereo unspecified)	-1	0	0	7.6*	-1	-2
CCOc1cc(CN2CCN(Cc3cccc(Cl)c3)CC2)ccc1OC	40	0	15	1	nt	nt
CCN(CC)C(=O)CN(c1ccccc1)S(=O)(=O)c1ccc(C)cc1	13	0	-3	6.4*	2	12
CCOC(=O)C1CCN(S(=O)(=O)c2cc3[nH]c(=O)c(=O)[nH]c3cc2C)CC1	-8	0	-1	5.2*	0	-2
COc1ccc(-c2cc(C(=O)N3CCCCC3C)[nH]n2)cc1 (stereo unspecified)	-5	0	-40	5.3*	-1	-9
O=C(C1c2ccccc2Oc2ccccc21)N1CCC(c2nc3ccccc3[nH]2)CC1	0	0	16	1	nt	nt
O=C(Nc1nc(SCc2ccc(F)cc2)ns1)c1cc(F)c(F)cc1Cl	-1	0	27	8.4*	0	-5
Fc1ccc(/C=N/Nc2nc3ccccc3s2)cc1	3	0	-64	7.0*	-1	4
COc1cccc(CNC(=O)CCS(=O)(=O)c2ccc3c(c2)SCC(=O)N3)c1	12	0	2	11*	0	-8
CCSc1nc(-c2ccco2)nc2c1c(=O)n(C)c(=O)n2C	16	0	9	6.3*	1	6
c1ccc(Oc2ccc(Nc3nc(N4CCOCC4)nc4c3ncn4-c3ccsc3)cc2)cc1	6	0	-6	0	nt	nt
c1cc(-c2ccc3cnc(Nc4ccc(-n5cnc(N6CCOCC6)n5)cc4)nc3c2)ccn1	16	0	-40	-1	nt	nt
CCCCNCCOc1cc(C)ccc1C	14	0	5	-1	nt	nt
Oc1ccccc1-c1nnc2n1N=C(c1ccc(F)cc1)CS2	-11	1	0	-1	nt	nt
O=C(NCCc1ccccc1)c1ccc(CNc2c(NC3CCCCC3)c(=O)c2=O)cc1	9	0	-1	0	nt	nt
CC1CCN(C(=O)C2CCN(Cc3ccccc3O)CC2)CC1	38	1	3	-1	nt	nt
CCOC(=O)C1=C(C)N=c2s/c(=C/c3ccc(-c4ccc(Br)cc4)o3)c(=O)n2C1c1ccc(N(C)C)cc1 (stereo unspecified)	-8	0	6	5.5*	0	-3
COc1ccc2cccc(NC(=O)c3ccco3)c2n1	8	0	-1	6.4*	0	9
CC1CCN(C2CCN(Cc3cccc([N+](=O)[O-])c3)CC2)CC1	18	0	-7	0	nt	nt
COc1ccc(NC(=O)C2CC(=O)NC(Nc3ccc(C)cc3C)=N2)cc1 (stereo unspecified)	7	0	7	12*	1	-13
O=C(Nc1ccc(-c2nc3ccc(-c4nc5ccccc5o4)cc3[nH]2)cc1)C1CCCCC1	17	0	-5	4.9*	1	16
Cc1ccc(-c2ccc(SCC(=O)N3CCCC3)nn2)cc1	-9	0	-19	6.0*	0	10
S=C(NCC1CCCO1)Nc1ccc(I)cc1 (stereo unspecified)	1	0	-45	2	nt	nt
CCOC(=O)C1CCCN(c2ccc(NC(=O)c3snc4c(=O)[nH]cnc34)cc2)C1 (stereo unspecified)	1	0	-7	7.4*	1	10
Cc1ccc(S(=O)(=O)Nc2ccc(NC(=O)/C=C/c3ccc4c(c3)OCO4)cc2)cc1	17	0	7	7.6*	1	-8
COCCCNC(=O)c1ccc2c(c1)NC(=O)/C(=C\c1ccc(OC)cc1)S2	-1	0	6	7.2*	0	0
